Among the targets are CRX (Homo sapiens, UniProt O43186 26-111, E42D); PITX2 (Homo sapiens, UniProt Q99697 72-157); HOXA2 (Homo sapiens, UniProt O43364 129-215, R185K).
Holding throughout (experiment): PBM; 200 nM protein, PBS
Holding throughout (conditions): dsDNA, one strand shown

The target in assay [1] is T1, NKX2-6 (Homo sapiens, UniProt A6NCS4 118-204, R150C).
T1 sequence: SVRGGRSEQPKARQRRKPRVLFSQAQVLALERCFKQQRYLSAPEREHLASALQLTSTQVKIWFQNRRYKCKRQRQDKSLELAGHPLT

The target of assay [2] is NKX3-2 (Homo sapiens, UniProt P78367 192-278, P234S).
In assay [3] the target is NKX3-2 (Homo sapiens, UniProt P78367 192-278).
Assay [4] deals with HOXC9 (Homo sapiens, UniProt P31274 178-260).
The target of assay [5] is ALX3 (Homo sapiens, UniProt O95076 139-225, N203Q).
Assay [6] deals with HOXD13 (Homo sapiens, UniProt P35453 263-343, T313R).
Assay [7] concerns the target HOXD13 (Homo sapiens, UniProt P35453 263-343).
Assay [8] addresses ALX3 (Homo sapiens, UniProt O95076 139-225).
For assay [9], the target named is ALX3 (Homo sapiens, UniProt O95076 139-225, L168Q).
Assay [10] has as its target HOXD13 (Homo sapiens, UniProt P35453 263-343, T313A).
Assay [11] concerns the target ALX3 (Homo sapiens, UniProt O95076 139-225, L168V).
For assay [12], the target named is ALX3 (Homo sapiens, UniProt O95076 139-225, N203S).
Assay [13] addresses HOXC9 (Homo sapiens, UniProt P31274 178-260, R222W).
Assay [14] deals with T2, NKX2-6 (Homo sapiens, UniProt A6NCS4 118-204, F151L).
T2 sequence: T1 sequence with C33R, F34L

Assay [15] has as its target T3, NKX2-6 (Homo sapiens, UniProt A6NCS4 118-204).
T3 sequence: T1 sequence with C33R

In assay [16] the target is MSX2 (Homo sapiens, UniProt P35548 130-214).
Assay [17] addresses MSX2 (Homo sapiens, UniProt P35548 130-214, F161Y).
The target in assay [18] is ALX1 (Homo sapiens, UniProt Q15699 118-204, L144V).
Assay [19] deals with ALX1 (Homo sapiens, UniProt Q15699 118-204, L144R).
For assay [20], the target named is ALX1 (Homo sapiens, UniProt Q15699 118-204).
The target of assay [21] is PROP1 (Homo sapiens, UniProt O75360 56-141).
In assay [22] the target is PROP1 (Homo sapiens, UniProt O75360 56-141, R99H).
For assay [23], the target named is PROP1 (Homo sapiens, UniProt O75360 56-141, F88S).
The target in assay [24] is MSX2 (Homo sapiens, UniProt P35548 130-214, R199I).
For assay [25], the target named is VAX1 (Homo sapiens, UniProt Q5SQQ9 86-172).
The target in assay [26] is VAX1 (Homo sapiens, UniProt Q5SQQ9 86-172, T142I).
In assay [27] the target is VAX1 (Homo sapiens, UniProt Q5SQQ9 86-172, K157R).

Numbering of substitutions follows the chain as printed.

HOXD13 (Homo sapiens, UniProt P35453 263-343), sequence (P35453 263-343): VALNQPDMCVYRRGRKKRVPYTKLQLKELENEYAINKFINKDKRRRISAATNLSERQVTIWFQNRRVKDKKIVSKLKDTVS
ALX1 (Homo sapiens, UniProt Q15699 118-204, L144V), sequence (Q15699 118-204 L144V): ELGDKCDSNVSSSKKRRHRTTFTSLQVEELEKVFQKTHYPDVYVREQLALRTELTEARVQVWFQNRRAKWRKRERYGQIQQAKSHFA
HOXC9 (Homo sapiens, UniProt P31274 178-260, R222W), sequence (P31274 178-260 R222W): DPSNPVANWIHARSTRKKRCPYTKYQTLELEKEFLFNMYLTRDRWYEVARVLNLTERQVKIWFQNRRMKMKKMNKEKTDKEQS
NKX3-2 (Homo sapiens, UniProt P78367 192-278), sequence (P78367 192-278): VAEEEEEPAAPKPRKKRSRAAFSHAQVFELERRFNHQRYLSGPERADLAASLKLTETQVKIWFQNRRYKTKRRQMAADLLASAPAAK
ALX3 (Homo sapiens, UniProt O95076 139-225, N203S), sequence (O95076 139-225 N203S): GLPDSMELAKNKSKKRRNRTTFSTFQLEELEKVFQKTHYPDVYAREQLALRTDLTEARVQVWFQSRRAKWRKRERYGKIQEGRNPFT
ALX3 (Homo sapiens, UniProt O95076 139-225, L168V), sequence (O95076 139-225 L168V): as the sequence (O95076 139-225 N203S) above, with L30V, S65N counted along it
HOXD13 (Homo sapiens, UniProt P35453 263-343, T313A), sequence (P35453 263-343 T313A): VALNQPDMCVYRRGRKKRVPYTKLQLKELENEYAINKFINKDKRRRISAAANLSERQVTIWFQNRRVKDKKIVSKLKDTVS
MSX2 (Homo sapiens, UniProt P35548 130-214), sequence (P35548 130-214): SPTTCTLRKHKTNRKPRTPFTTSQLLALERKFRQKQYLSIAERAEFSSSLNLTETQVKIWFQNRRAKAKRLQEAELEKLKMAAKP
ALX3 (Homo sapiens, UniProt O95076 139-225), sequence (O95076 139-225): as the sequence (O95076 139-225 N203S) above, with S65N counted along it
ALX1 (Homo sapiens, UniProt Q15699 118-204), sequence (Q15699 118-204): as the sequence (Q15699 118-204 L144V) above, with V27L counted along it
MSX2 (Homo sapiens, UniProt P35548 130-214, F161Y), sequence (P35548 130-214 F161Y): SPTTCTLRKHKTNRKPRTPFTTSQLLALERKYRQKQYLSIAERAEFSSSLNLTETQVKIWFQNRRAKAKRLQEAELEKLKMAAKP
NKX3-2 (Homo sapiens, UniProt P78367 192-278, P234S), sequence (P78367 192-278 P234S): as the sequence (P78367 192-278) above, with P43S counted along it
ALX3 (Homo sapiens, UniProt O95076 139-225, L168Q), sequence (O95076 139-225 L168Q): as the sequence (O95076 139-225 N203S) above, with L30Q, S65N counted along it
ALX1 (Homo sapiens, UniProt Q15699 118-204, L144R), sequence (Q15699 118-204 L144R): as the sequence (Q15699 118-204 L144V) above, with V27R counted along it
ALX3 (Homo sapiens, UniProt O95076 139-225, N203Q), sequence (O95076 139-225 N203Q): as the sequence (O95076 139-225 N203S) above, with S65Q counted along it
HOXC9 (Homo sapiens, UniProt P31274 178-260), sequence (P31274 178-260): as the sequence (P31274 178-260 R222W) above, with W45R counted along it
HOXD13 (Homo sapiens, UniProt P35453 263-343, T313R), sequence (P35453 263-343 T313R): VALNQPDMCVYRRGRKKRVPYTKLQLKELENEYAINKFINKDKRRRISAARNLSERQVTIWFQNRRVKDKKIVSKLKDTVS
HOXA2, sequence (O43364 129-215 R185K): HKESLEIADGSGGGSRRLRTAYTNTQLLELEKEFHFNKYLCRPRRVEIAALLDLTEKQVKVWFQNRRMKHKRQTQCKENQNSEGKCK
MSX2 (Homo sapiens, UniProt P35548 130-214, R199I), sequence (P35548 130-214 R199I): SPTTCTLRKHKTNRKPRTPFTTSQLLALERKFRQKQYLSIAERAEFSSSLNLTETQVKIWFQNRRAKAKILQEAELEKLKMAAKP
PROP1 (Homo sapiens, UniProt O75360 56-141, F88S), sequence (O75360 56-141 F88S): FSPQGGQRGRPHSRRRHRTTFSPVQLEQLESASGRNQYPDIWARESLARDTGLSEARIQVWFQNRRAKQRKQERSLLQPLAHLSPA
PROP1 (Homo sapiens, UniProt O75360 56-141), sequence (O75360 56-141): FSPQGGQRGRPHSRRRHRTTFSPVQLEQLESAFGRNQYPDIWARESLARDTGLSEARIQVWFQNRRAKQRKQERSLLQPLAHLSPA
PROP1 (Homo sapiens, UniProt O75360 56-141, R99H), sequence (O75360 56-141 R99H): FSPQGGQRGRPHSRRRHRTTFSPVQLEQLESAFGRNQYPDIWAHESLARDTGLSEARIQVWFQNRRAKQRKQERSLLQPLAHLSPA
CRX, sequence (O43186 26-111 E42D): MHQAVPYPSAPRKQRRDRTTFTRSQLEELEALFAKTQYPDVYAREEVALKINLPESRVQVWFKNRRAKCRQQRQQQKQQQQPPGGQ
VAX1 (Homo sapiens, UniProt Q5SQQ9 86-172, K157R), sequence (Q5SQQ9 86-172 K157R): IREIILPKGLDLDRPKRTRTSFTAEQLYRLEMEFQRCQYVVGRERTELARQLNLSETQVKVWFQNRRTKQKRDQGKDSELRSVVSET
VAX1 (Homo sapiens, UniProt Q5SQQ9 86-172), sequence (Q5SQQ9 86-172): as the sequence (Q5SQQ9 86-172 K157R) above, with R72K counted along it
VAX1 (Homo sapiens, UniProt Q5SQQ9 86-172, T142I), sequence (Q5SQQ9 86-172 T142I): as the sequence (Q5SQQ9 86-172 K157R) above, with T57I, R72K counted along it

For AAGTGGGG, the binding signal with NKX2-6 [1] is 11.7 upbm affinity estimate (log intensity, higher = more binding, comparable within an allelic series); with NKX3-2 [2], 12.7 upbm affinity estimate (log intensity, higher = more binding, comparable within an allelic series); with NKX3-2 [3] it was 12.8 upbm affinity estimate (log intensity, higher = more binding, comparable within an allelic series).
For AAGTGGCA, the binding signal with NKX2-6 [1] is 11.6 upbm affinity estimate (log intensity, higher = more binding, comparable within an allelic series); in the assay with NKX3-2 [2], 12.6 upbm affinity estimate (log intensity, higher = more binding, comparable within an allelic series); with NKX3-2 [3], 12.7 upbm affinity estimate (log intensity, higher = more binding, comparable within an allelic series).
With CGTAACGC, the binding signal with HOXC9 [4] was 10.6 upbm affinity estimate (log intensity, higher = more binding, comparable within an allelic series).
AAGTGCTC: the binding signal was 11.6 upbm affinity estimate (log intensity, higher = more binding, comparable within an allelic series) with NKX2-6 [1]; 12.5 upbm affinity estimate (log intensity, higher = more binding, comparable within an allelic series) with NKX3-2 [2]; 12.7 upbm affinity estimate (log intensity, higher = more binding, comparable within an allelic series) with NKX3-2 [3].
Turning to AAAGTGGT, the binding signal with NKX2-6 [1] is 11.7 upbm affinity estimate (log intensity, higher = more binding, comparable within an allelic series); with NKX3-2 [2] it was 12.7 upbm affinity estimate (log intensity, higher = more binding, comparable within an allelic series); with NKX3-2 [3], 12.8 upbm affinity estimate (log intensity, higher = more binding, comparable within an allelic series).
As to CCGTGCCG, the binding signal with NKX2-6 [1] was 9.27 upbm affinity estimate (log intensity, higher = more binding, comparable within an allelic series); in the assay with ALX3 [5], 7.7 upbm affinity estimate (log intensity, higher = more binding, comparable within an allelic series); with HOXD13 [6], 9.53 upbm affinity estimate (log intensity, higher = more binding, comparable within an allelic series); in the assay with HOXD13 [7], 9.45 upbm affinity estimate (log intensity, higher = more binding, comparable within an allelic series); with ALX3 [8], 7.7 upbm affinity estimate (log intensity, higher = more binding, comparable within an allelic series); with ALX3 [9], 7.76 upbm affinity estimate (log intensity, higher = more binding, comparable within an allelic series). For the same sequence, the binding signal with HOXD13 [10] was 9.84 upbm affinity estimate (log intensity, higher = more binding, comparable within an allelic series); with ALX3 [11] it was 7.72 upbm affinity estimate (log intensity, higher = more binding, comparable within an allelic series); with ALX3 [12] it was 7.71 upbm affinity estimate (log intensity, higher = more binding, comparable within an allelic series).
Turning to GCTCTTAA, the binding signal is 11 upbm affinity estimate (log intensity, higher = more binding, comparable within an allelic series) with HOXC9 [4] and 10.2 upbm affinity estimate (log intensity, higher = more binding, comparable within an allelic series) with HOXC9 [13].
For ACAAGTGC, the binding signal is 11.5 upbm affinity estimate (log intensity, higher = more binding, comparable within an allelic series) with NKX2-6 [1] and 10.6 upbm affinity estimate (log intensity, higher = more binding, comparable within an allelic series) in the assay with NKX2-6 [14].
As for AACTAATC, the binding signal with CRX was 12.7 upbm affinity estimate (log intensity, higher = more binding, comparable within an allelic series).
As to AAAGTGCA, the binding signal is 11.2 upbm affinity estimate (log intensity, higher = more binding, comparable within an allelic series) in the assay with NKX2-6 [1]; 12.2 upbm affinity estimate (log intensity, higher = more binding, comparable within an allelic series) in the assay with NKX2-6 [15]; 10.1 upbm affinity estimate (log intensity, higher = more binding, comparable within an allelic series) with NKX2-6 [14].
For the sequence GCCGACCA, the binding signal with NKX2-6 [1] was 9.61 upbm affinity estimate (log intensity, higher = more binding, comparable within an allelic series); with PITX2, 7.83 upbm affinity estimate (log intensity, higher = more binding, comparable within an allelic series).
Take ACCCTGCC: the binding signal in the assay with NKX2-6 [1] was 9.52 upbm affinity estimate (log intensity, higher = more binding, comparable within an allelic series); in the assay with HOXD13 [6] it was 9.6 upbm affinity estimate (log intensity, higher = more binding, comparable within an allelic series); with HOXD13 [7], 9.65 upbm affinity estimate (log intensity, higher = more binding, comparable within an allelic series); with HOXD13 [10], 9.68 upbm affinity estimate (log intensity, higher = more binding, comparable within an allelic series).
ACCCTTAT: the binding signal was 10.8 upbm affinity estimate (log intensity, higher = more binding, comparable within an allelic series) in the assay with HOXC9 [4]; 10.8 upbm affinity estimate (log intensity, higher = more binding, comparable within an allelic series) with MSX2 [16]; 10.2 upbm affinity estimate (log intensity, higher = more binding, comparable within an allelic series) with HOXC9 [13]; 10.7 upbm affinity estimate (log intensity, higher = more binding, comparable within an allelic series) with MSX2 [17].
With ATTGCACA, the binding signal in the assay with HOXC9 [4] was 10.8 upbm affinity estimate (log intensity, higher = more binding, comparable within an allelic series).
On the same count and under the same terms, under TATCTCAA stands 11 upbm affinity estimate (log intensity, higher = more binding, comparable within an allelic series).
With ATTAGAGG, the binding signal in the assay with HOXC9 [4] is 10.9 upbm affinity estimate (log intensity, higher = more binding, comparable within an allelic series); with HOXC9 [13], 10.2 upbm affinity estimate (log intensity, higher = more binding, comparable within an allelic series).
Regarding GAGGTGGC, the binding signal with ALX1 [18] is 6.34 upbm affinity estimate (log intensity, higher = more binding, comparable within an allelic series); with ALX1 [19] it was 6.43 upbm affinity estimate (log intensity, higher = more binding, comparable within an allelic series); with ALX1 [20], 6.4 upbm affinity estimate (log intensity, higher = more binding, comparable within an allelic series).
For the sequence CCTACGGC, the binding signal in the assay with ALX1 [18] is 6.56 upbm affinity estimate (log intensity, higher = more binding, comparable within an allelic series); with ALX1 [19] it was 6.66 upbm affinity estimate (log intensity, higher = more binding, comparable within an allelic series); with ALX1 [20] it was 6.68 upbm affinity estimate (log intensity, higher = more binding, comparable within an allelic series).
For GCTCCAGC, the binding signal with ALX3 [5] was 7.72 upbm affinity estimate (log intensity, higher = more binding, comparable within an allelic series); with ALX3 [8], 7.57 upbm affinity estimate (log intensity, higher = more binding, comparable within an allelic series); with ALX3 [9], 7.7 upbm affinity estimate (log intensity, higher = more binding, comparable within an allelic series); with ALX3 [11], 7.6 upbm affinity estimate (log intensity, higher = more binding, comparable within an allelic series); in the assay with ALX3 [12], 7.72 upbm affinity estimate (log intensity, higher = more binding, comparable within an allelic series).
For AGCGGGGC, the binding signal is 9.49 upbm affinity estimate (log intensity, higher = more binding, comparable within an allelic series) in the assay with HOXD13 [6]; 9.31 upbm affinity estimate (log intensity, higher = more binding, comparable within an allelic series) in the assay with HOXD13 [7]; 9.49 upbm affinity estimate (log intensity, higher = more binding, comparable within an allelic series) with HOXD13 [10].
As to GGCCAGCA, the binding signal with NKX2-6 [15] was 9.51 upbm affinity estimate (log intensity, higher = more binding, comparable within an allelic series); in the assay with NKX2-6 [14], 9.32 upbm affinity estimate (log intensity, higher = more binding, comparable within an allelic series).
GACCTCCC: in the assay with PITX2, the binding signal is 8.09 upbm affinity estimate (log intensity, higher = more binding, comparable within an allelic series).
In the case of GTAATCAA, the binding signal in the assay with HOXA2 is 13.1 upbm affinity estimate (log intensity, higher = more binding, comparable within an allelic series).
As to GGTAATCA, in the assay with HOXA2, the binding signal was 13.3 upbm affinity estimate (log intensity, higher = more binding, comparable within an allelic series).
Take CCTGTGCC: the binding signal with PROP1 [21] is 6.6 upbm affinity estimate (log intensity, higher = more binding, comparable within an allelic series); in the assay with PROP1 [22] it was 6.69 upbm affinity estimate (log intensity, higher = more binding, comparable within an allelic series); with PROP1 [23] it was 6.62 upbm affinity estimate (log intensity, higher = more binding, comparable within an allelic series).
As to CCCTAGCG, the binding signal with PROP1 [21] is 6.52 upbm affinity estimate (log intensity, higher = more binding, comparable within an allelic series); with PROP1 [22], 6.7 upbm affinity estimate (log intensity, higher = more binding, comparable within an allelic series); with PROP1 [23], 6.73 upbm affinity estimate (log intensity, higher = more binding, comparable within an allelic series).
As for AGCCCACC, the binding signal in the assay with MSX2 [24] is 9.45 upbm affinity estimate (log intensity, higher = more binding, comparable within an allelic series); in the assay with MSX2 [16], 9.52 upbm affinity estimate (log intensity, higher = more binding, comparable within an allelic series); in the assay with MSX2 [17], 9.47 upbm affinity estimate (log intensity, higher = more binding, comparable within an allelic series).
On to AATTGGTC, for which the binding signal in the assay with ALX1 [18] was 9.84 upbm affinity estimate (log intensity, higher = more binding, comparable within an allelic series); with ALX1 [19], 9.58 upbm affinity estimate (log intensity, higher = more binding, comparable within an allelic series); with ALX1 [20], 10.2 upbm affinity estimate (log intensity, higher = more binding, comparable within an allelic series).
For the sequence CGCCCACG, the binding signal in the assay with MSX2 [24] is 9.47 upbm affinity estimate (log intensity, higher = more binding, comparable within an allelic series); in the assay with MSX2 [16], 9.54 upbm affinity estimate (log intensity, higher = more binding, comparable within an allelic series); with MSX2 [17] it was 9.52 upbm affinity estimate (log intensity, higher = more binding, comparable within an allelic series).
As for CCGGGCCG, the binding signal was 6.6 upbm affinity estimate (log intensity, higher = more binding, comparable within an allelic series) with ALX1 [18]; 7.72 upbm affinity estimate (log intensity, higher = more binding, comparable within an allelic series) with ALX3 [5]; 6.56 upbm affinity estimate (log intensity, higher = more binding, comparable within an allelic series) in the assay with ALX1 [19]; 7.76 upbm affinity estimate (log intensity, higher = more binding, comparable within an allelic series) with ALX3 [8]; 7.74 upbm affinity estimate (log intensity, higher = more binding, comparable within an allelic series) with ALX3 [9]; 7.65 upbm affinity estimate (log intensity, higher = more binding, comparable within an allelic series) in the assay with ALX3 [11]. Besides, the binding signal was 6.37 upbm affinity estimate (log intensity, higher = more binding, comparable within an allelic series) with ALX1 [20] and 7.67 upbm affinity estimate (log intensity, higher = more binding, comparable within an allelic series) with ALX3 [12].
Regarding ATTATTGA, the binding signal is 10.4 upbm affinity estimate (log intensity, higher = more binding, comparable within an allelic series) in the assay with ALX1 [18]; 10.3 upbm affinity estimate (log intensity, higher = more binding, comparable within an allelic series) with ALX1 [19]; 10.8 upbm affinity estimate (log intensity, higher = more binding, comparable within an allelic series) in the assay with ALX1 [20].
For GCGGAGCC, the binding signal with ALX1 [18] was 6.64 upbm affinity estimate (log intensity, higher = more binding, comparable within an allelic series); in the assay with ALX1 [19], 6.35 upbm affinity estimate (log intensity, higher = more binding, comparable within an allelic series); with VAX1 [25], 7.22 upbm affinity estimate (log intensity, higher = more binding, comparable within an allelic series); in the assay with VAX1 [26], 7.36 upbm affinity estimate (log intensity, higher = more binding, comparable within an allelic series); in the assay with ALX1 [20] it was 6.57 upbm affinity estimate (log intensity, higher = more binding, comparable within an allelic series); with VAX1 [27], 7.24 upbm affinity estimate (log intensity, higher = more binding, comparable within an allelic series).
